The campaign covered roughly 360,000 compounds. About 2,700 (0.75%) were called active. Cut-off read from the data, not from the text of the source: active = inhibition above about 4.5%; inactive = the rest. For the sample, actives were picked, then their nearest neighbours and some compounds at random.
These molecules were tested on Methionine sulfoxide reductase A (Bos taurus) (assay: bovine MsrA enzyme inhibitors, primary screen, biochemical, absorbance, HTS (AID 651718;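 note: 0% = vehicle wells with enzyme and 100% = reference inhibitor wells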)). Settings: purified bovine MsrA, absorbance read-out; at 15.5 µM; active compounds read high.

inhibition, active:
O=C(O)c1ccc(N/N=C/c2cn(-c3ccccc3)nc2-c2cccs2)cc1 8.7%, CCOc1cc(/C=N/NC(=O)c2c(C)nc3ccc(Cl)cn23)ccc1O 6.4%, O=C(N/N=C/c1ccc(Br)o1)c1cncc(Br)c1 4.63%, COc1cccc(/C(C)=N/Nc2ncc(Cl)cc2Cl)c1 5.21%, CC(=O)Nc1ccc(S(=O)(=O)Oc2ccc(/C=N/N=C3/NC(=O)C(CC(=O)O)S3)cc2)cc1 (stereo not given) 5.33%, COc1ccc(-c2cc3ccc(OCc4nn[nH]n4)cc3oc2=O)cc1 6.87%

inhibition, inactive:
Cc1ccc(C(=O)N/C(=C\c2cn(C)c3ccccc23)C(=O)N2CCN(C)CC2)cc1 3.12%, O=C(N/N=C/c1cccc(OC(=O)c2ccc([N+](=O)[O-])cc2)c1)c1cccnc1 -0.13%, Cc1cc(NCCc2c[nH]c3ccccc23)ccc1Oc1cccnc1 -0.9%, COC(=O)CSc1nnc(NC(=O)CCc2ccccc2)s1 0.95%, CC1CCN(C(=O)c2ncn3c2C(=O)N[C@@H](C)C3)CC1 0.14%, CCCCc1cc(=O)oc2cc(C)cc(OCc3nn[nH]n3)c12 2.46%, CCN(CC)Cc1c(C(=O)OC)nnn1-c1nonc1N 0.6%, Cc1ccc(S(=O)(=O)Oc2ccc(/C=N/NC(=O)c3c(Cl)cnn3C)cc2)cc1 0.98%, Cc1nc2ccccn2c(=O)c1NC(=O)c1ccc(Br)o1 2.43%, O=C(NCc1ccccc1)[C@@H]1CCCN1C(=O)[C@@H](NS(=O)(=O)c1ccc(F)cc1F)C1CCCCC1 0.41%, CCCCCCCCN1C(=O)[C@@H](CC(=O)N2CCN(C(=O)OCC)CC2)C[C@@]2(C(=O)OC)C1=C[C@H](C1CCCC1)O[C@@H]2C 0.48%, Cc1ccc2nc(SCc3nnc(-c4ccccc4[N+](=O)[O-])o3)c(C#N)cc2c1 -0.69%, O=[N+]([O-])c1ccccc1/C=N/n1c(COc2ccccc2)n[nH]c1=S 0.65%, Cc1ccc(C)c(NC2=NCC(=O)N2c2ccc3c(c2)OCCO3)c1 0%, COc1ccc(Cl)cc1NC(=O)CN(C)C(=O)c1cn(-c2ccccc2)nc1-c1cccs1 0.13%, COc1ccc(C(=O)NNC(=O)c2cnccn2)cc1[N+](=O)[O-] 3.54%, CCN1CCCC1CNC(=O)c1cc2cc(OC)c(OC)cc2[nH]1 (stereo not given) 2.2%, O=c1c2ccccc2nnn1CSc1nc2sc3c(c2c(=O)n1CC1CCCO1)CCC3 (stereo not given) -0.37%, CC[C@H](NC(=O)[C@H](Cc1ccccc1)NC(=O)[C@H]1O[C@@H](n2cnc3c(=O)[nH]c(N)nc32)[C@H](O)[C@@H]1O)c1ccccc1 0.98%, COc1cccc(-c2cc(CNC(=O)[C@@H](Cc3ccccc3)NC(=O)[C@H]3O[C@@H](n4cnc(C(N)=O)n4)[C@H](O)[C@@H]3O)no2)c1 -0.49%, C=CC1=CCN(S(=O)(=O)C(C)(C)C)[C@@H]1CCO -1.1%, COc1cccc(CNC(=O)[C@H]2CCCN2C(=O)[C@H]2CCCN2C(=O)C2CCCCC2)c1 -0.24%, COc1ccc(SSc2ccc(OC)cc2C(=O)O)c(C(=O)O)c1 3.29%, NC(=O)c1ccc(-c2csnn2)cc1 1.41%

From PubChem BioAssay AID651718 (The Scripps Research Institute Molecular Screening Center, 2012)
